# Assay outcomes from PubChem BioAssay.
# Only some compounds are listed: those with a hit (about 3.1% of all), similar ones and a draw of the others.
# BoNT-A LC inh2: inhibitors of Botulinum neurotoxin A light chain protease. multiplex microsphere protease substrate cleavage, flow cytometry. inhibition, % at 10 µM. 360,000 tested, 0.17% active. AID 588499
# BoNT-F LC inh: inhibitors of Botulinum neurotoxin F light chain protease | 360,000 tested, 0.22% active | AID 588497 | inhibition, % at 10 µM | Multiplex microsphere protease cleavage assay, flow cytometry; in the data active = inhibition above about 35%, passing the limit was not always enough; inconclusive = no clear call, values can overlap the other calls
# PriA SSB inh: K. pneumoniae PriA-SSBct interaction inhibition; AlphaScreen SSBct-PriA binding, biotinylated peptide; inhibition, % at 33 µM; 430,000 tested, 0.6% active; AID 1272365; in the data active = inhibition mostly above about 37%, no sharp cut-off; inactive = mostly below about 20%
# Anthrax LF prot: anthrax lethal factor protease inhibition. AID 588501. P15917. inhibition, % at 10 µM. 360,000 tested, 0.12% active. multiplex microsphere protease cleavage assay, LF
# Target sequence (P15917 whole entry, looked up): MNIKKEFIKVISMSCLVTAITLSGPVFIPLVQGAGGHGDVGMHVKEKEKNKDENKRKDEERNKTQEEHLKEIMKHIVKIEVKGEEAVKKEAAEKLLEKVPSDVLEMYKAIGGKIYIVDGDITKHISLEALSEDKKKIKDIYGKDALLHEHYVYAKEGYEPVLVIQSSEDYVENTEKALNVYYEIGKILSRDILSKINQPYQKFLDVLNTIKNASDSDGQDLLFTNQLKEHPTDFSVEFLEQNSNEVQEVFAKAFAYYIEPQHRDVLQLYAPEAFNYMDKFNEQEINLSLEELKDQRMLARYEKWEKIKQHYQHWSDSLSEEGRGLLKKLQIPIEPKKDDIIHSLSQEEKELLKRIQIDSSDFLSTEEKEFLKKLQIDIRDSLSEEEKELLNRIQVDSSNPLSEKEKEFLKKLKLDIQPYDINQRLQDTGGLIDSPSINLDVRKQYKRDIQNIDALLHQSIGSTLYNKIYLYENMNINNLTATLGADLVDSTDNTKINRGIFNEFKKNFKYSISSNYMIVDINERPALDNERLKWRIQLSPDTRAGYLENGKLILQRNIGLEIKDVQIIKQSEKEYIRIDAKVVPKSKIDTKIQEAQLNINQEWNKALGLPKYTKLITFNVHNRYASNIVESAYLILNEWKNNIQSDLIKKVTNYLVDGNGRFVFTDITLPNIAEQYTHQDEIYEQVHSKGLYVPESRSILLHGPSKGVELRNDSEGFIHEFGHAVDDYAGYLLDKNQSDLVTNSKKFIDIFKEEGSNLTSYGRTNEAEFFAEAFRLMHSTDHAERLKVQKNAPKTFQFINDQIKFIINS
# Autofluor counter: counter-screen for toxin protease inhibitors: compound fluorescence; 360,000 tested, 3.1% active; compound autofluorescence counterscreen, microsphere flow cytometry; hits give high values; fluorescence intensity (concentration not given with the values); in the data active = fluorescence intensity above about 16000; inconclusive = no clear call, values can overlap the other calls
# A number is an active result; – = inactive; ? = inconclusive; · = not tested or not shown; ! = a repeat was not active. Cut-off read from the data, not from the text of the source, unless noted: active = inhibition above about 30%; inconclusive = no clear call, values can overlap the other calls; inactive = below that.
SMILES,BoNT-A LC inh2,BoNT-F LC inh,PriA SSB inh,Anthrax LF prot,Autofluor counter
CC(=O)Oc1ccc(OC(C)=O)c(SCCCCCN2CCOCC2)c1,–,–,–,–,23369
Cn1c(C(F)(F)F)nn(CC(=O)N2CCC(Cc3ccccc3)CC2)c1=O,·,·,–,·,·
Cc1ccc(C)c(N2CCN(c3nc4ccccc4c(=O)n3Cc3ccccc3)CC2)c1,–,–,104,–,–
Cc1nn(Cc2ccc(C(=O)N3CCCC3)o2)c(C)c1[N+](=O)[O-],–,–,–,–,–
CC(=NNC(=S)N1CCCCC1)c1cccc(C)n1,–,–,–,–,–
Cc1ccc(NC(=O)c2cc(-c3cccs3)on2)cc1,–,–,–,–,–
Cn1c(C(=O)NCCN2CCOCC2)cc2sccc21,–,–,–,–,–
CC(C)Nc1ccc(Nc2ccnc3cc4ccccc4cc23)cc1,·,·,97,·,·
CCOC(=O)N1CCC(=NNS(=O)(=O)c2cccc([N+](=O)[O-])c2)CC1,–,–,–,–,22772
O=C(CN1C(=O)COc2ccccc21)N(Cc1ccccc1)Cc1ccccn1,?,–,–,–,22246
CCN1CCN(C(=O)c2cn(CCOC)c(=O)c3c2c2ccccc2n3C)CC1,–,–,–,–,21067
COc1cccc(C(=O)NCC2CCN(C3CCCC3)CC2)c1,·,·,–,·,·
O=Cc1ccc(-n2cccn2)cc1,–,–,–,–,–
O=c1[nH]c(O)c(/C=C2\C=NN=C2c2ccccc2)c(=O)[nH]1,–,–,·,–,21773
CCOc1cc(C(=O)Nc2ccc(S(=O)(=O)N3CCCC[C@H]3c3cccnc3)cc2)cc(OCC)c1OCC,·,·,–,·,·
O=C(NCc1ccc2c(c1)OCO2)c1ccc2c(=O)nc3c(-c4cccc(F)c4)n[nH]n3c2c1,·,·,–,·,·
COc1cccc(-c2noc(C3CCCN(C(=O)Cc4ccccc4)C3)n2)c1 (stereo not given),–,–,–,–,20892
Cc1ccc(SCC(=O)NNC(=O)C2CCCCC2)cc1,?,–,–,–,20856
CCOc1ccc(-n2nnc3c(=O)n(Cc4nc(-c5cccc(Br)c5)no4)cnc32)cc1,·,·,–,·,·
NC(=O)C1(N2CCCCC2)CCN(Cc2ccc(Br)cc2)CC1,?,?,–,–,–
COc1cnc(-c2ccccn2)[nH]c1=O,–,–,144!,–,–
C=CCNC(=S)N/N=C(\C)c1ccccn1,–,–,·,–,16885
CCN(CC)CCOc1nc(C)nc2c1oc1ccccc12,–,–,–,–,–
O=C(c1ccc([N+](=O)[O-])o1)N1CCN(Cc2nc(-c3ccc(F)cc3)cs2)CC1,·,·,11,·,·
Cc1nnc(N2CCCC(C(=O)NCc3cccc(F)c3)C2)c2nn(-c3ccccc3)c(C)c12 (stereo not given),–,–,–,–,16533
SMILES,BoNT-A LC inh2,BoNT-F LC inh,PriA SSB inh,Anthrax LF prot,Autofluor counter
Cc1cc(S(=O)(=O)NCc2ccco2)c(C)s1,–,–,–,–,–
COc1ccc(N2CCN(Cc3cc4c(cc3O)CCC4)CC2)cc1,–,–,–,–,22399
CCn1c(NCc2ccccn2)nc2ccccc21,–,–,–,–,–
C=CCn1c(SCC(=O)c2[nH]c(C)c(C(=O)OC)c2C)nc2scc(-c3ccco3)c2c1=O,·,·,–,·,·
CC1(C)Cc2nc3sc4c(OCc5ccccc5)ncnc4c3cc2CO1,–,–,–,–,–
CC(C)Cc1c[nH]c2c(c1=S)c(=O)n(C)c(=O)n2C,·,·,–,·,·
CSc1ccccc1NC(=O)c1ccco1,–,–,–,–,22329
CCc1c(C)sc(NC(=S)N2CCN(C(=O)C3CCCO3)CC2)c1C(=O)OC (stereo not given),–,–,–,–,51235
Cn1nnc(NC(=O)C(c2ccccc2)c2ccccc2)n1,–,–,–,–,–
C1=NOC2c3ccccc3OCC12 (stereo not given),·,·,–,·,·
CCOC(=O)C1CCN(Cc2ccc(F)cc2)CC1,–,–,–,–,16511
COC(=O)NC1CSCC1OC(=O)c1ccc(Br)cc1 (stereo not given),?,–,–,–,22183
O=C(NC(=S)NNC(=O)c1ccccc1O)c1cccs1,–,–,45.3,–,–
COc1ccc(C)cc1NC(=O)CSc1ccccn1,·,·,56,·,·
COc1cc2c(cc1OC)[C@@H](Cc1ccc(OCCC#N)cc1)N(C)CC2,–,40,–,–,–
O=C(NCc1ccc(Cl)cc1)C1C2C=CC3(CN(Cc4cccnc4)C(=O)C13)O2 (stereo not given),–,–,–,–,25239
COc1cccc(-c2cc(C(=O)N3CCN(c4ncccn4)CC3)c3ccccc3n2)c1,–,–,–,–,–
Cc1nc(C(=O)Nc2nc(-c3ccccn3)cs2)nn1-c1ccc(F)cc1,·,·,90.4,·,·
CC(C)(C)NC(=O)CN(Cc1cccs1)C(=O)CNS(=O)(=O)c1ccc(F)cc1,–,–,–,–,–
CSCC[C@H](NC(=O)OC(C)(C)C)c1nnc(SCC=C(C)C)o1,–,–,–,–,25549
NC(=O)c1c(NC(=O)Nc2cccc(Cl)c2)sc2c1CCCC2,·,·,–,·,·
Cc1cc(NC(=O)C2CCCN(S(=O)(=O)c3cccs3)C2)n(C)n1 (stereo not given),·,·,–,·,·
O=C(c1ccc(Oc2ccccc2)cc1)c1nc2c(n1O)CCCC2,?,–,–,–,23776
Cc1cc(C)n2nc(C(=O)N3CCN(c4cc5c(nn4)CCCC5)CC3)nc2n1,·,·,–,·,·
Cc1ccc(NC(=O)c2csc(Nc3ccc(S(C)(=O)=O)cc3)n2)cc1F,·,·,–,·,·
SMILES,BoNT-A LC inh2,BoNT-F LC inh,PriA SSB inh,Anthrax LF prot,Autofluor counter
COc1ccc2c(c1)CCc1c(C(=O)Nc3ccc(OC)c(OC)c3)noc1-2,–,–,–,–,20591
O=C1N/C(=C/c2cccn2-c2ccc(F)cc2)C(=O)N1Cc1ccccc1,?,–,–,–,23854
COc1ccc(NC(=O)C23CC4CC(C2)CC(n2cnc(Br)n2)(C4)C3)cc1OC,?,–,–,–,16534
Cc1csc(NC(=O)CSc2nc3c(cnn3-c3cccc(Cl)c3)c(=O)[nH]2)n1,·,·,–,·,·
Cn1ccnc1SCc1ccc(O)c2ncccc12,·,·,127.5,·,·
CNC(=O)c1cc2c(s1)CCCCCC2,–,–,–,–,–
O=S(=O)(N1CCCCCC1)N1CCN(S(=O)(=O)N2CCCCC2)CC1,–,–,–,–,19718
CCN(CC)C(=O)c1ccc2c(=O)n(CCOC)c(=S)[nH]c2c1,?,–,–,–,20993
O=C(Nc1ccccc1F)c1ccco1,–,–,–,–,–
Cn1sc(NC(=O)c2cccc(Cl)c2)nc1=O,–,–,–,–,22807
O=c1c2ccccc2nc(N2CCN(c3ccccc3)CC2)n1Cc1ccccc1,–,–,–,–,–
Cc1onc(-c2ccccc2Cl)c1C(=O)N1CCN(c2cccc(Cl)c2)CC1,–,–,–,–,–
COCCCNC(=O)c1cn(CC(C)C)c(=O)c2c1c1ccccc1n2C,–,–,–,–,?
CCN1/C(=C\c2ccc3cc(C)ccc3[n+]2CC)Sc2cc(C)c(C)cc21,42,–,·,–,–
